Hits are enriched below; roughly 2.3% of the tested compounds scored in any of these assays.
GFP derepression: epigenetic GFP locus derepression in mouse cells | mouse C127i GFP locus derepression, cytometry, 30 h | Potency, µM (titrated, usually from 46.1 µM), inactives show at the top dose GFP derepression (activation) | 0.09% of 68,000 active; further: % of control where 0% means no effect
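Murine C127i mammary cells carrying a silenced, stably integrated CMV-driven GFP reporter were treated with compound for 30 hours at 37 C. After PBS washes, GFP-positive cells were counted by laser-scanning microplate cytometry.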
Tau filament bind: binds recombinant human tau filaments. Potency, µM (top dose mostly 57.1 µM), for the others: at the highest dose activity change, negative = inhibition. P10636. 2% of 71,000 active. recombinant tau filaments, thioflavin S fluorescence, 15 h; filaments grown with octadecylsulfate alongside compound;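 further: potency means the concentration at half of the fitted maximal effect; on the % scale 0 is the no-effect control and ±100 the full control effect; actives lower thioflavin S fluorescence by blocking filaments or displacing dye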
Target sequence (P10636 whole entry, looked up): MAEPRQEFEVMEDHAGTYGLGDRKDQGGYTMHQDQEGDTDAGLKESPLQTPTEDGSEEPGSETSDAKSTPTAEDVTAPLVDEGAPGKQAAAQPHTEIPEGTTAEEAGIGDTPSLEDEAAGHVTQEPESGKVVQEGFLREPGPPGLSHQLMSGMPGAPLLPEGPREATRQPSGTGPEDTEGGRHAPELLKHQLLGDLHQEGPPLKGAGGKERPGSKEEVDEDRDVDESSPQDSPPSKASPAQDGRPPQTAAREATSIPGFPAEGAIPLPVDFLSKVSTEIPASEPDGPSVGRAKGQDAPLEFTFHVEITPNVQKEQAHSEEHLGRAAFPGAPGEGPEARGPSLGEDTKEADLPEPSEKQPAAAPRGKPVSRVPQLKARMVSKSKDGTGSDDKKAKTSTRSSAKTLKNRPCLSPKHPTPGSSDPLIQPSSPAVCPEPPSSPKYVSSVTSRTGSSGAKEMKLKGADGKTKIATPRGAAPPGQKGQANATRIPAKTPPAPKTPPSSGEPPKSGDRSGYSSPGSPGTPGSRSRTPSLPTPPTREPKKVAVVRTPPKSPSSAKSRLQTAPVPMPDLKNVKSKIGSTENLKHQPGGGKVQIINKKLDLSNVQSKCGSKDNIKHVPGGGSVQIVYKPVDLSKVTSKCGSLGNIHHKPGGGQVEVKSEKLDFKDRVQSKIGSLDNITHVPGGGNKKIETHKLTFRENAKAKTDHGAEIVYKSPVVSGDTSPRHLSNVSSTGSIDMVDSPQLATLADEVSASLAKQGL
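ThS-based fibril read: tau 1 uM final, inducer ODS 30 uM final, 37 C for 15 h, ex 450/em 510 nm.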
ALOX15 inhib: blocks human 15-lipoxygenase activity | Potency, µM (highest dose often 57.1 µM), for the others: top-dose activity change, negative = inhibition, actives largely listed as inhibitors | purified 15hLO-1, xylenol orange hydroperoxide absorbance | 1.4% of 74,000 active; further: potency means the concentration at half of the fitted maximal effect; on the % scale 0 is the no-effect control and ±100 the full control effect; nearly all actives have a fitted effect of over 55% in size
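40 nM 15hLO-1 + cpd, 15 min RT; start w/ 50 uM AA (final), 6 min RT; stop/detect w/ 200 uM XO + 300 uM Fe(II) in 50 mM H2SO4, 30 min; A573/A405. Buffer 25 mM Hepes pH 7.5, 0.01% Triton X-100. No-enzyme wells as negative control.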
15-hLO-2 inh: blocks human 15-lipoxygenase 2 activity | O15296 | purified 15hLO-2, xylenol orange hydroperoxide absorbance | Potency, µM (titrated, usually from 57.1 µM), for inactives: at the highest dose activity change, negative = inhibition, hits mostly inhibitors | 0.56% of 110,000 active | AID 881; further: potency means the concentration at half of the fitted maximal effect; on the % scale 0 is the no-effect control and ±100 the full control effect; nearly all actives have a fitted effect of over 60% in size
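Screening format was qHTS against 50 nM purified 15hLO-2 in Hepes pH 7.5 with detergent. Activity follows hydroperoxide formation from 45 uM arachidonic acid, measured as 573:405 nm absorbance ratio of the ferric-xylenol orange complex.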
HBB splice mod: alters splicing of the hemoglobin beta chain | HBB splicing reporter cell assay, activation; EGFP reporter with mutant IVS2-654 intron; response scale: normalised to 500 nM splice-correcting PNA | Potency, µM (highest dose often 46.1 µM), inactives show top-dose activation, usual class: activators | 0.06% of 65,000 active | AID 925; further: potency means the concentration at half of the fitted maximal effect; 0% is about no effect
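Compounds were applied for 2 days to HeLa EGFP-654 cells, 500/well in Optimem with 2% FCS. The reporter's EGFP is disrupted by mis-splicing of beta-globin intron IVS2-654. Readout: summed well GFP fluorescence from 488 nm laser scanning; reference was 500 nM antisense […] 654 PNA.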
Ub-GFP proteasome: ubiquitin-GFP accumulation via proteasome inhibition. 67,000 tested, under 10 active. Ubiquitin-GFP reporter cells, proteasome inhibition, GFP fluorescence; response scale: untreated = 0%, 10 µM MG-132 = 100%. Potency, µM (titrated, usually from 45.9 µM), without a hit: at the highest dose activation (GFP accumulation), usual class: activators; active means well fitted activation curve with a large enough effect, not every such curve was filed as active; inconclusive means small, poorly fitted or top-dose-only effect, or another doubt; inactive means no such curve, though single readings can be large or run the other way; further: potency means the concentration at half of the fitted maximal effect
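Proteasome blockade was scored as a rise in GFP-expressing U2OS cells carrying a ubiquitin(G76V)-GFP construct, imaged after 4 hr compound treatment at 37 °C across a 46 uM–2.9 nM series.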
Numbers without * were called inactive; u = inconclusive; x = no result shown; ! = not confirmed by another sample; [ ] = dose if it differs, or a comment. Unless noted, the call rests on the fitted dose curve; in most records, active means well fitted curve in the direction sought with a large enough effect; inconclusive means small, poorly fitted or top-dose-only effect, or another doubt; inactive means no such curve, though single readings can be large; an effect the other way counts as inactive or inconclusive.

SMILES	GFP derepression	Tau filament bind	ALOX15 inhib	15-hLO-2 inh	HBB splice mod	Ub-GFP proteasome
Cc1cc(O)c2c(c1)C(=O)c1cc(O)cc(O)c1C2=O	0%[9.22 µM]	2.5µM*	u	-5%	8%	8%
CN(N=O)c1cc(O)ccc1O	4%	u	16µM*	12%	1%	-3%
CN1CC[C@@H]2CN3CCc4cccc(c43)[C@H]2C1	-3%	-37%	13µM*	9%	x	2%
O=C1C(c2ccccc2)=C(N2CC2)c2ccccc21	x	x	x	-5%	x	x
CC(=O)[O-].CC(=O)[O-].O.O.O.[Pb+2]	x	18%	6%	-11%	0%	x
COC(=O)[C@]1(C)CC[C@@]2(C)CC[C@@]3(C)C4=CC=C5C(=CC(=O)C(O)=C5C)[C@@]4(C)CC[C@@]3(C)C2C1 (some centres undefined)	x	x	2µM*	4µM*	x	x
c1ccc(Nc2ccc(Nc3ccccc3)cc2)cc1	x	13µM*	4µM*	13µM*	-2%	x
CN1CSC(=S)N(C)C1	6.3µM*	5%	4%	1%	1%	15%
[CH3][Hg][Cl]	x	-2%	16µM*	-25%	-1%	x
[Cl-].[Cl-].[Hg+2]	x	12%	0.013µM*	0.79µM*	0%	x
CC1=NN=C(c2ccc(N)cc2)c2cc3c(cc2C1)OCO3	0%	32µM*!	-9%[25.6 µM]	-20%	2%	1%
C[C@H]1CC[C@@H]2[C@@H](C)C(=O)O[C@H]3O[C@@]4(C)CC[C@@H]1[C@]32OO4	0%[9.22 µM]	u	x	x	x	-3%
O=C(O)/C=C\c1ccc[c]([Sb](=[O])([OH])[OH])c1	-1%[9.22 µM]	5%[11.4 µM]	-26%[11.4 µM]	38%[11.4 µM]	3%[9.22 µM]	1%[9.17 µM]
CCc1nc(CNC(=O)c2cc(OC)c(OC)c(OC)c2)no1	-3%	11%	10µM*	4%	0%	0%
N=C(N)SCc1ccc(Cl)c2ccccc12 (tested in a mixture with another compound)	3%[9.22 µM]	2%[11.4 µM]	29%[11.4 µM]	7%[11.4 µM]	1%[9.22 µM]	1%[9.17 µM]
C=C(C)[C@H]1[C@H]2OC(=O)[C@@H]1[C@]1(O)C[C@H]3O[C@]34C(=O)O[C@H]2[C@]14C	-2%[9.22 µM]	32µM*	x	x	x	5%
Nc1ccc(Cl)cc1N	x	2.5µM*	u	4%	1%	x
N#CC(C#N)=Cc1ccc([N+](=O)[O-])c(O)c1	-2%	2%	-25%	-17%[0.0915 µM]	1%	7%
NNc1c(C(N)=O)c2c(N)ncnc2n1[C@@H]1O[C@H](CO)[C@@H](O)[C@@H]1O	4%[9.22 µM]	-5%[11.4 µM]	x	x	0%[9.22 µM]	-7%[9.17 µM]
C[C@@H]1O[C@@H](O[C@H]2C[C@@H](O)[C@]3(CO)[C@@H]4[C@@H](O)C[C@]5(C)[C@H]([C@@H]6COC(=O)C6)CC[C@@]5(O)[C@H]4CC[C@@]3(O)C2)[C@H](O)[C@H](O)[C@@H]1O	-2%	-9%	-4%	-5%	0%	-4%
N#C/C(=C\c1ccc(O)c(O)c1)C(=O)NCCCNC(=O)/C(C#N)=C/c1ccc(O)c(O)c1	-1%	5%	3.2µM*	-16%	0%	-2%
CCN1C[C@@]2(C)CC[C@H](O)[C@@]34[C@@H]5C[C@H]6[C@H](O)[C@@H]5[C@](O)(C[C@@H]6OC)[C@H](C[C@@H]23)[C@H]14	0%[9.22 µM]	u	x	x	x	1%
CC[C@H]1[C@@H]2C[C@@H]3[C@@H]4N(C)c5ccccc5[C@@]45C[C@@H]([C@H]2[C@@H]5O)N3[C@@H]1O	-5%[9.22 µM]	u	x	x	x	-1%
C=CCN1CC[C@]23c4c5ccc(O)c4O[C@@H]2/C(=N/NC(=O)c2ccccc2)CC[C@@]3(O)[C@H]1C5	-4%	-4%	-5%	9%	3%	11%
c1cc(CCN2CCCCC2)ccn1	7%[9.22 µM]	3%[11.4 µM]	-4%[11.4 µM]	2%[11.4 µM]	1%[9.22 µM]	1%[9.17 µM]
SMILES	GFP derepression	Tau filament bind	ALOX15 inhib	15-hLO-2 inh	HBB splice mod	Ub-GFP proteasome
C[C@@H]1O[C@H]1P(=O)(O)O	1%	-4%	0%	10%	3%	0%
CN(C)Cc1c[nH]c2ccccc12	-2%[9.22 µM]	u	3%[25.6 µM]	-2%	-1%[20.6 µM]	4%
CC1(C)CN=C(Nc2ccccc2C(F)(F)F)S1	0%	-9%	-11%	9%	3%	-1%
COc1cc2c(cc1OC)[C@@]13CCN4CC5=CCO[C@H](CC(=O)O)[C@@H]([C@H]1N2)[C@H]5C[C@H]43	-1%[9.22 µM]	12%[11.4 µM]	6%[11.4 µM]	-5%[11.4 µM]	4%[9.22 µM]	6%[9.17 µM]
COC(=O)C(O)(c1ccc(N(C)S(=O)(=O)c2ccccc2)cc1)C(F)(F)F (centres undefined)	-2%	8%	-21%	3%	-1%	16%
COc1ccc2c(c1)CCC1[C@@H]2CCC2(C)[C@@H](NCCCCCCN3C(=O)C=CC3=O)CC[C@@H]12 (some centres undefined)	0%	u	13µM*	19%	x	4%
Nc1cc(Cl)ccc1O	x	u	1.6µM*	-2%	-1%	x
COc1ccc(C=O)cc1	x	4%	3%	2%	-1%	x
CCCCC/C=C\C/C=C\C/C=C\C/C=C\CCCC(=O)Nc1ccc(O)cc1	0%	32µM*	0.25µM*	-8%	x	-5%
C[C@@]12CC[C@H](O)C[C@@H]1CC[C@H]1[C@H]2C[C@@H](O)[C@]2(C)[C@@H](C3=CC(=O)OC3)CC[C@@]12O	-2%[9.22 µM]	-10%	x	x	x	1%
Nc1ccnn1C1CCNCC1	1%	25µM*	65%	-4%	x	4%
O=C1C(Cl)=C(N2CCCCCC2)C(=O)N1c1ccccc1	0%	-22%	5µM*	-15%	-8%	9%

Source: PubChem BioAssay (National Center for Advancing Translational Sciences (NCATS))
